The supplement of paper PMC8975748
Where a name gives a salt, the structure may show the parent alone.

These compounds were tested on Saccharomyces cerevisiae BY4741 SeMeCo community (assay: z-score of subpopulation abundance vs DMSO median, subpopulation auxotrophic for HM; higher = larger share of this subpopulation than in DMSO controls). Settings: 10 µM; 24 h; SM minimal medium; subpopulation (auxotrophy): HM.
Experimental: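 Fluorescent four-plasmid SeMeCo (self-establishing metabolically cooperating S. cerevisiae BY4741 community; plasmids pH-mRuby2, pL-mWasabi, pU-eCFP, pM-TagRFP657) was grown 24 h in minimal SM medium with each Selleck FDA-approved drug at 10 µM in 384-well plates. Cells were fixed and imaged by high-content confocal microscopy. For each auxotrophic subpopulation (and the prototroph), a z-score gives the deviation from the DMSO vehicle-control population median.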

| SMILES | z-score of subpopulation abundance |
| --- | --- |
| CN(C)[C@@H]1C(=O)C(C(N)=O)=C(O)[C@@]2(O)C(=O)C3=C(O)c4c(O)cccc4[C@@](C)(O)[C@H]3[C@H](O)[C@@H]12 [Oxytetracycline Dihydrate] | -0.75 |
| COc1ccc(C(CN(C)C)C2(O)CCCCC2)cc1 (centres undefined) [Venlafaxine HCl] | -0.61 |
| C=CCN1C[C@H](C(=O)N(CCCN(C)C)C(=O)NCC)C[C@@H]2c3cccc4[nH]cc(c34)C[C@H]21 [Cabergoline] | -0.83 |
| NC(=O)CN1CCCC1=O [Piracetam] | 1.21 |
| CCN(C)C(=O)Oc1cccc([C@H](C)N(C)C)c1 [Rivastigmine Tartrate] | -1.12 |
| COc1ccc2c(c1)[C@]13CCCC[C@@H]1[C@H](C2)N(C)CC3 [Dextromethorphan hydrobromide hydrate] | 0.71 |
| O=c1cccc2n1C[C@@H]1CNC[C@H]2C1 [Cytisine] | 0.02 |
| CCN(CC)CCOC(=O)C(O)(c1ccccc1)c1ccccc1 [Benactyzine hydrochloride] | -0.6 |
| C[N+]1(C)[C@@H]2C[C@@H](OC(=O)[C@H](CO)c3ccccc3)C[C@H]1[C@@H]1O[C@@H]12 [Methscopolamine] | 0.16 |
| C[C@H]1O[C@H](O[C@H]2[C@H](O)[C@@H](O)[C@@H](O)[C@H](O)[C@@H]2O)[C@@H](N)C[C@@H]1NC(=N)C(=O)O [Kasugamycin hydrochloride] | -0.08 |
| CC(NC(C)(C)C)C(=O)c1cccc(Cl)c1 (centres undefined) [Amfebutamone (Bupropion) HCl] | -0.38 |
| C=C[C@H]1CN2CC[C@H]1C[C@H]2[C@H](O)c1ccnc2ccccc12 [Cinchonidine] | -0.43 |
| CCOC(=O)Nc1ccc(NCc2ccc(F)cc2)cc1N [Retigabine] | 0.58 |
| CC1(C)SC2C(N)C(=O)N2C1C(=O)O (centres undefined) [6-Aminopenicillanic acid] | 0.18 |
| CCC1=C[C@H]2CN3CCc4c([nH]c5ccccc45)[C@](C(=O)OC)(C2)[C@H]13 [Catharanthine] | -0.61 |
| CN1[C@@H]2C[C@@H](OC(=O)[C@H](CO)c3ccccc3)C[C@H]1[C@@H]1O[C@@H]12 [Scopolamine HBr] | -0.93 |
| N[C@@H]1C[C@H]1c1ccccc1 [Tranylcypromine (2-PCPA) HCl] | -0.71 |

| SMILES | z-score of subpopulation abundance |
| --- | --- |
| C[N+](C)(C)CCCCCCCCCC[N+](C)(C)C [Decamethonium Bromide] | -0.42 |
| NCC(O)c1ccc(O)cc1 (racemic) [(+,-)-Octopamine HCl] | -0.78 |
| CN[C@@H]1[C@@H](O)[C@@H](O[C@@H]2[C@@H](O)[C@H](O[C@H]3O[C@H](CN)CC[C@H]3N)[C@@H](N)C[C@H]2N)OC[C@]1(C)O.CN[C@@H]1[C@@H](O)[C@@H](O[C@@H]2[C@@H](O)[C@H](O[C@H]3O[C@H]([C@@H](C)N)CC[C@H]3N)[C@@H](N)C[C@H]2N)OC[C@]1(C)O.CN[C@@H]1[C@@H](O)[C@@H](O[C@@H]2[C@@H](O)[C@H](O[C@H]3O[C@H]([C@@H](C)NC)CC[C@H]3N)[C@@H](N)C[C@H]2N)OC[C@]1(C)O [Gentamicin Sulfate] | -0.24 |
| Cc1cc(C(C#N)c2ccc(Cl)cc2)c(Cl)cc1NC(=O)c1cc(I)cc(I)c1O (centres undefined) [Closantel] | -0.13 |
| CN1c2ccccc2C(NCCCCCCC(=O)O)c2ccc(Cl)cc2S1(=O)=O (centres undefined) [Tianeptine sodium] | -0.51 |
| CC[C@H]1CN2CC[C@]3(C(=O)Nc4ccccc43)[C@@H]2C[C@@H]1/C(=C\OC)C(=O)OC [Rhynchophylline] | -0.29 |
| CC[C@@H](C(N)=O)N1CCCC1=O [Levetiracetam] | -0.1 |
| NCCc1c[nH]c2ccc(O)cc12 [Serotonin HCl] | 0.16 |
| COc1ccc2c3c([nH]c2c1)C(C)=NCC3 [Harmaline] | 3.18 |
| Nc1ccncc1 [4-Aminopyridine] | 0.26 |
| O=C(O[C@H]1C[N+]2(CCCOc3ccccc3)CCC1CC2)C(O)(c1cccs1)c1cccs1 [Aclidinium Bromide] | -0.01 |
| C=CC[C@]1(O)CC[C@H]2[C@@H]3CCC4=CC(=O)CCC4=C3C=C[C@@]21C [Altrenogest] | -0.25 |
| C[C@@H]1CC[C@H]2[C@@H](C)C(=O)O[C@@H]3O[C@@]4(C)CC[C@@H]1[C@]32OO4 [Artemisinin] | -2.41 |
| CN1[C@@H]2CC[C@H]1C[C@@H](OC(=O)[C@H](CO)c1ccccc1)C2 [Hyoscyamine] | -0.73 |
| CCCN1C[C@H](CSC)C[C@@H]2c3cccc4[nH]cc(c34)C[C@H]21 [Pergolide Mesylate] | -0.36 |
| O=[N+]([O-])C(Br)(CO)CO [Bronopol] | -0.03 |
| C=C(C)[C@H]1Cc2c(ccc3c2O[C@@H]2COc4cc(OC)c(OC)cc4[C@@H]2C3=O)O1 [Rotenone (Barbasco)] | 0.89 |
